Consider 40 molecules from PubChem BioAssay AID1733 (National Center for Advancing Translational Sciences (NCATS), 2009).

Structures are written as SMILES. “And” between values parts separate entries of the source, which are not always exact repeats. Equal entries are not always repeated. Records with an inconclusive call do not appear. The source made the active and inactive calls. Calls come from the whole dose curve; as a rule, active = well fitted inhibition curve with a large enough effect; inconclusive = small, poorly fitted or top-dose-only effect; inactive = flat fitted curve, though single readings scatter.

Chain of Luciferin 4-monooxygenase (Photinus pyralis) (P08659 whole entry, looked up, canonical isoform): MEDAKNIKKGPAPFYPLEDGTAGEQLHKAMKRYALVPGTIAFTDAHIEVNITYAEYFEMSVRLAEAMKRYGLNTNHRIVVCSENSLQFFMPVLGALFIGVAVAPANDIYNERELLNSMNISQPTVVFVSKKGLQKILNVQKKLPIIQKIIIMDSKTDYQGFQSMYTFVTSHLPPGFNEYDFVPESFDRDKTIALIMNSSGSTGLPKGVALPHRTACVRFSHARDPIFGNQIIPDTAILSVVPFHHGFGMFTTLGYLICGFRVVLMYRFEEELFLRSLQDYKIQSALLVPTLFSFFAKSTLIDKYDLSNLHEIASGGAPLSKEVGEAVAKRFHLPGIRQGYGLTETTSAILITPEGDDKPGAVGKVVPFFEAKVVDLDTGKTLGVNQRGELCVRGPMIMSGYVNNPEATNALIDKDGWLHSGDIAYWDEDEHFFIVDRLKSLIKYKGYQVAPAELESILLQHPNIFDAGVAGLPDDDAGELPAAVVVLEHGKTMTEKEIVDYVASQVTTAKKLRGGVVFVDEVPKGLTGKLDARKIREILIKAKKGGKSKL

For this experiment, the target named is Luciferin 4-monooxygenase (Photinus pyralis) (UniProt P08659). Briefly: Counterscreen Assay for Enhancers of SMN2 Splice Variant Expression: Interaction with Luciferase Reporter. The following applies: purified firefly luciferase, luminescence, 5 min; series mostly up to 40.3 µM; activity change, negative = inhibition: at the top concentration. An excerpt:
NIH Chemical Genomics Center [NCGC] NIH Molecular Libraries Probe Production centers Network [MLPCN] MLPCN Grant: R03 MH084179-01 Assay Submitter (PI): Elliot Androphy NCGC Assay Overview: Spinal muscular atrophy (SMA) is caused by insufficient levels of the survival motor neuron protein SMN. The SMN locus on chromosome 5q13 contains two inverted copies of SMN called SMN1 and SMN2 which are 99% identical at the amino acid level. SMN1 is a fully functional protein and SMN2 skips exon 7 90% of the time. Skipping of exon 7 produces non-functional protein product. 10% of the SMN2 protein includes exon 7 and is fully functional. In the SMA disease state, mutations in the SMN1 locus are the cause of the disease state. Because only 10% of SMN2 is of the fully functional form, it is not sufficient to overcome the deficiency produced by the loss of the SMN1 product. A therapy that either increases the amount of SMN2 product made increases the inclusion of exon 7 has been proposed for the treatment of SMA. We have designed an assay to identify small molecules that can increase the amount of functional SMN2 product by appending a luciferase reporter gene after the native SMN2 gene, such that inclusion of exon 7 in the expressed product places the luciferase sequence in frame, thus generating functional luciferase enzyme. One potential source of false positives in the primary screening assay is stabilization of the reporter luciferase via direct binding. This assay attempts to identify such compounds by screening directly for luciferase activity in the absence of the cellular system.
NCGC Assay Protocol Summary: The primary screen utilizes a luciferase reporter gene assay, combining the promoter and splicing based cassettes in tandem with the major portion of the native SMN1 cDNA, and then transfected into HEK293 cells. Compounds that modulate luciferase signal presumably modulate expression of […]. In this assay, we utilize purified firefly luciferase in lieu of a cellular reporter to identify compounds interacting directly with luciferase in the primary screen. Sequence, Parameter, Value, Description (1) Reagent, 2.5 uL, Enzyme in buffer (note A) (2) Compound, 23 nL, From stock solutions (3) Time, 5 minutes, Room temp (4) Reagent#2.5 ul, Luciferase detection reagent (note B) (5) Detector, 1 sec integrate, Luminescent read on Viewlux (note C) Sigma enzyme (1 mg) considered to be MW 61,000 diluted in 357 ul assay buffer to 50 uM stock. A - Enzyme and buffer consists of 50 mM Tris-acetate pH 7.6, 10 mM Mg acetate 0.05% BSA, 0.01% Tween and 5 nM firefly luciferase B - Detection reagent = britelite plus diluted 1:10 in PBS C - Viewlux settings were 1 second integration medium sensitivity Keywords: Spinal muscular atrophy, SMA, SMN2, high throughput screening, MLSMR, MLPCN, NIH Roadmap, qHTS and NCGC
For the molecule `COC(=O)C1=C(CN2CCc3ccccc32)NC(=O)NC1c1cc(C)ccc1C` (stereo not given), the activity change, negative = inhibition was 18.7% [at 48.7 pM] (inactive). For the molecule `Cc1ccc(-c2csc(N3CCC(NS(=O)(=O)c4ccc5c(c4)OCCO5)CC3)n2)cc1`, the “activity change, negative = inhibition” value was 23.9% (inactive). `COC(=O)C1=C(C)NC(=O)/C1=C\c1cc(C)n(-c2ccccc2F)c1C`: the activity change, negative = inhibition is 8.15% [at 48.7 pM] (inactive). On to `FC(F)(F)c1nnc(-c2ccccc2)nc1Oc1ccccc1`, for which the Potency was 11.2 µM (active). As for `CCCc1sc(N2CCCC(C(N)=O)C2)nc1-c1ccccc1` (stereo not given), the “activity change, negative = inhibition” value is -4.33% (inactive). With `Cc1ccc(C2c3c(oc4ccccc4c3=O)C(=O)N2CCCN2CCOCC2)o1` (stereo not given), the Potency was 12.6 µM (active). For `CC(C)Nc1nc(-c2ccccc2)nnc1-c1ccccc1`, the “activity change, negative = inhibition” value was 3.43% (inactive).

For the molecule `N#C/C(=C\Nc1ccccc1SC(F)(F)F)c1nc(-c2ccc(Cl)cc2)cs1`, the activity change, negative = inhibition is 19.5% [at 48.7 pM] (inactive). For `O=C(Nc1cccnc1)/C(N=Nc1c(Cl)cccc1Cl)=C(\O)c1ccccc1`, the activity change, negative = inhibition is -9.05% [at 48.7 pM] (inactive). `Clc1ccc(-c2nnc(-c3ccccc3)nc2-c2c[nH]c3ccccc23)cc1`: the “activity change, negative = inhibition” value was 3.46% (inactive). Take `O=C(NCc1cccs1)C(=O)NCC1OCCCN1S(=O)(=O)c1ccccc1` (stereo not given): the activity change, negative = inhibition was 14.3% [at 48.7 pM] (inactive). Regarding `O=C(O)c1cccc(COc2ccc(CO)cc2Cl)c1`, the Potency was 7.08 µM (active). In the case of `COc1ccc(CNC(=O)c2ccc(C(C)C)cc2)cc1`, the activity change, negative = inhibition was 39.8% [at 48.7 pM] (inactive). Turning to `CC(/C=C/C(=O)NO)=C\[C@@H](C)C(=O)c1ccc(N(C)C)cc1`, the “activity change, negative = inhibition” value was 8.8% [at 51 µM] (inactive). `Cc1ccc(C(=O)Cn2c3c(sc2=N)CCCC3)cc1`: the Potency is 126 nM (active) and 100 nM (active).

Take `COc1ccc(-c2csc(N3CCC(c4ccccc4)CC3)n2)cc1`: the “activity change, negative = inhibition” value was 27.4% (inactive). Take `Cc1ccc(-c2nnc(-c3ccccc3)c(N3CCOCC3)n2)cc1`: the “activity change, negative = inhibition” value was -6.15% (inactive).

Turning to `O=C(NCCCNCCCNC(=O)c1ccccn1)c1ccccn1`, the activity change, negative = inhibition is -6.78% [at 48.7 pM] (inactive). On to `CCOC(=O)c1c(-c2cccc(C)c2)csc1NC(=O)c1c(-c2ccccc2)noc1C`, for which the activity change, negative = inhibition is -9.91% [at 48.7 pM] (inactive). Turning to `Brc1ccc(-c2nnc(-c3ccccc3)c(N3CCSCC3)n2)cc1`, the Potency was 10 µM (active). As for `NC(=O)C1(N2CCCCC2)CCN(c2nc(-c3ccccc3)cs2)CC1`, the “activity change, negative = inhibition” value was -5.31% (inactive). For `O=C(Cc1c(F)cccc1Cl)N1CCN(C(=O)c2ccco2)CC1`, the activity change, negative = inhibition is -0.165% [at 48.7 pM] (inactive). `O=C(Nc1ccc([N+](=O)[O-])cc1Cl)c1cc(Cl)ccc1O`: the Potency was 0.794 µM (active). `Cc1nnc(-c2ccccc2)[nH]c1=O`: the “activity change, negative = inhibition” value is 13% (inactive). Still for that read-out and setting: then `Cc1ccc(-c2nnc(-c3ccccc3)c(-c3ccccc3)n2)cc1`, with -16.9% (inactive); and `NC(=O)C1(N2CCCCC2)CCN(c2nc(-c3ccc(Br)cc3)cs2)CC1`, with -6.31% (inactive). Regarding `OCCCNc1nc(-c2ccc(Br)cc2)nnc1-c1ccc(Cl)cc1`, the “activity change, negative = inhibition” value was -2.32% (inactive). Turning to `O=C(NCCc1cn2ccsc2n1)c1cccs1`, the activity change, negative = inhibition is -9.66% [at 48.7 pM] (inactive). Regarding `c1ccc(-c2nnc(-c3ccccc3)c(-c3c[nH]c4ccccc34)n2)cc1`, the “activity change, negative = inhibition” value was 3.91% (inactive). On to `CCCSc1nnc2c(n1)OC(c1sccc1C)Nc1ccccc1-2` (stereo not given), for which the Potency was 14.1 µM (active).

Turning to `O=C(Nc1nc(-c2ccc3ccccc3c2)cs1)C1CCN(S(=O)(=O)c2cccs2)CC1`, the “activity change, negative = inhibition” value is 1.13% (inactive).

For the molecule `O=c1[nH]c(=O)n(C2CCCO2)cc1Br` (stereo not given), the “activity change, negative = inhibition” value was 0.483% (inactive). On the same count and under the same terms, then `CCC1=Nc2ccccc2-c2nnc(SC)nc2O1`, with 2.58% (inactive); and `CCOc1ccc2nc(N3CCC(C(=O)N4CCN(c5ccccn5)CC4)CC3)sc2c1`, with -20.4% (inactive). `FC(F)(F)c1cccc(Oc2nc(-c3ccccc3)nnc2C(F)(F)F)c1`: the Potency was 8.91 µM (active). Regarding `C#CCn1c(S(=O)(=O)Cc2ccccc2Cl)nc(-c2ccccc2)c1-c1ccccc1`, the activity change, negative = inhibition was 12% [at 48.7 pM] (inactive).

Turning to `Cc1[nH]c2ccccc2c1-c1nc(-c2ccc(Cl)cc2)nnc1-c1ccccc1`, the “activity change, negative = inhibition” value is -0.944% (inactive). On to `OC[C@H]1O[C@@H](n2cnc3c(Nc4ccccc4)ncnc32)[C@H](O)[C@H]1O`, for which the “activity change, negative = inhibition” value was -1.32% [at 51 µM] (inactive).

For the molecule `COCCCN1C(=O)C(=O)/C(=C(/O)c2ccc3c(c2)CC(C)O3)C1c1cccnc1` (stereo not given), the activity change, negative = inhibition is 4.07% [at 48.7 pM] (inactive).

Take `CCC(=O)n1nc(NCc2ccccc2OC)nc1NCc1ccccc1OC`: the activity change, negative = inhibition is -6.75% [at 48.7 pM] (inactive).
